# FUS yeast rescue: rescues growth of FUS-expressing yeast. Potency, µM (highest dose often 76.6 µM), most hits filed as activators. actives 0.24% (n = 390,000). S. cerevisiae FUS-expressing, growth rescue, OD600, 24 h; further: nearly all actives have a fitted effect of over 55% in size
#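 Yeast expressing FUS under galactose induction, OD 0.005 in 2% galactose medium; compounds in a dilution series, 24 h at 30C. Growth rescue by absorbance at 600 nm; CP55940 positive control, DMSO negative.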
# TDP-43 yeast inh: TDP-43 toxicity inhibition in yeast; actives 1.8% (n = 410,000); Potency, µM (titrated, usually from 46.1 µM), actives largely listed as activators; AID 652104; TDP-43 expressing yeast growth rescue, BacTiter-Glo, 24 h; further: nearly all actives have a fitted effect of over 50% in size
#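 In this qHTS, compounds that restore growth of yeast expressing TDP-43 appear as activators. Cells (OD600=0.02, galactose medium, raffinose-pregrown) are incubated with compound 24 hr at 30 deg C and growth is quantified by BacTiter-Glo.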
# aSyn yeast inh: rescues yeast growth from alpha-synuclein toxicity; Yeast expressing alpha-synuclein, growth rescue, BacTiter-Glo, 24 h; Potency, µM (doses to about 46.1 µM), actives largely listed as activators; actives 0.14% (n = 370,000); further: nearly all actives have a fitted effect of over 65% in size
#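 Screening used galactose-induced yeast with toxic alpha-synuclein levels, exposed to compound for 24 hr at 30 deg C. Cell growth, read with BacTiter-Glo luminescence, gave the measured signal.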
# Abeta yeast res: A-beta toxicity reversal in yeast; yeast expressing A-beta42, growth rescue, OD600, 48 h; response scale: 0% DMSO, 100% iron-clioquinol control; Potency, µM (highest dose often 46.1 µM), actives largely listed as activators; actives 0.063% (n = 410,000); further: nearly all actives have a fitted effect of over 55% in size
#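 Yeast A-beta toxicity model in growth medium with pinned compounds, 48 h at 30 C; growth read as absorbance at 600 nm. Normalized to FeCl3/clioquinol equimolar mix (positive) and DMSO (negative).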
# Hits are given with their value; n = inactive; u = inconclusive; x = not tested or not shown; ! = not active in a repeat; [ ] = remark or other dose. In the library only some 2.1% were active in any assay of this set; here they are far more common. The call rests on the fitted dose curve; in most records, active means well fitted curve in the direction sought with a large enough effect; inconclusive means small, poorly fitted or top-dose-only effect, or another doubt; inactive means no such curve, though single readings can be large; an effect the other way counts as inactive or inconclusive.
SMILES,FUS yeast rescue,TDP-43 yeast inh,aSyn yeast inh,Abeta yeast res
Nc1nc(SCc2ccc(Cl)cc2)ns1,n,15.8µM,n,u
Cn1nnc(NC(=S)NC(=O)c2ccc3ccccc3c2)n1,n,u,n,n
O=C(Nc1ccc2c(c1)OCCO2)C1C(c2ccccc2)=Nc2ccccc2N1C(=O)c1cccnc1 (stereo not drawn),7.94µM,n,n,n
Cc1nc(N2CCN(C(=O)c3ccco3)CC2)c(C#N)c2c1CCCC2,n,u,n,n
CCCC(=O)Oc1ccc2[nH]c(C(=O)c3cc4ccccc4[nH]3)cc2c1,x,x,n,x
COc1ccc(-n2c(=O)c(CCC(=O)N(C)Cc3ccccc3C)nc3ccccc32)cc1,n,n,n,n
CCn1cc(C(=O)N2CCN(Cc3ccc(C)cc3)CC2)c(=O)c2ccc(C)nc21,n,x,x,x
Cc1c(NS(=O)(=O)c2cc3c(cc2Br)CCN3C(=O)C2CC2)c(=O)n(-c2ccccc2)n1C,n,x,x,x
CC(=O)Nn1cnc2c(c1=O)C1(CCCC1)Cc1ccccc1-2,n,n,n,n
CC(=O)c1cc(-c2ccccc2S(=O)(=O)NC(C)(C)C)c(=O)n2c1CCC2,n,x,x,x
COc1ccc(C(=O)CSc2nc3ccccc3n2CC(=O)NC(C)(C)C)cc1,n,n,14µM,n
O=C(NC1CCCCN(Cc2cccc(Cl)c2)C1=O)c1ccc(Cl)cc1Cl (stereo not drawn),n,x,x,x
COc1cccc(C(NC(C)=O)c2nc(-c3ccc(C)c(C)c3)cs2)c1 (stereo not drawn),n,n,18µM,n
CC(=O)NC(Cc1ccc(I)cc1)C(=O)NCC(N)C(=O)c1ccccc1 (stereo not drawn),x,x,n,x
COc1cc(/C=C/C(=O)OCC(=O)NCCC2=CCCCC2)cc(OC)c1OC,n,35µM,n,n
COc1cccc(-c2cnc3c(NC=O)cc(-c4ccccc4)cn23)c1,n,u,n,n
Cc1ccnc2cc(Cl)c(Cl)cc12,x,x,n,x
COc1ccc2c(c1)c1nnc(SCC(=O)N3C(C)CCCC3C)nc1n2C (stereo not drawn),n,14µM,n,n
CCCCN(CCCN)c1ccc(Br)cn1,x,x,n,x
CN(c1ccccc1)S(=O)(=O)c1ccc(NC(=S)NC(=O)C2CC2)cc1,n,17.8µM,n,n
COc1ccc(C(=O)NCCN2C(=O)C3C4C=CC(C4)C3C2=O)cc1OC (stereo not drawn),n,x,x,x
O=C(Nc1ccccc1)OCCCc1ccccc1,n,u,n,n
O=C(Nc1ccc(Br)c(C(F)(F)F)c1)c1ccc(C(F)(F)F)cc1,n,n,n,n
Cc1ccc(OCc2cc(C(=O)N3CCC(C(O)C(C)C)CC3)no2)cc1C (stereo not drawn),u,16µM,n,n
CCOC(=O)c1ccc(N2C(=O)c3[nH]nc(-c4ccc(OC)cc4)c3C2c2ccc(C)cc2)cc1 (stereo not drawn),u,n,x,n
SMILES,FUS yeast rescue,TDP-43 yeast inh,aSyn yeast inh,Abeta yeast res
O=C(NCc1ccccc1)OCCCN1C(=O)CCC12CCCCC2,n,x,x,x
N#C/C(=C\c1ccccc1[N+](=O)[O-])c1nc(C2CC2)cs1,x,14.1µM,n,n
CCCC1CCC2(CCCN2CCOC(=S)Nc2ccccc2)CC1 (stereo not drawn),n,x,x,x
CCN1C(Br)=CCc2ccccc21,x,x,n,x
COc1ccc(-c2nnc(SCC(=O)Nc3ccc(Cl)cc3)n2C)cc1,n,n,n,n
O=C(Nc1ccc(Oc2ccccc2)cc1)c1csc(COCCO)n1,n,12.6µM,n,n
N#C/C(=C\c1ccc(-c2ccccc2C(=O)O)o1)c1nc2ccccc2[nH]1,n,22µM!,n,n
Cc1nc(N2CCOCC2)nc(N2CCCCC2C)c1[N+](=O)[O-] (stereo not drawn),n,20µM,n,n
Cc1ccc(Nc2nc(CSc3nnnn3C)cs2)cc1,n,u,n,n
CCOc1ccc(NC(=S)NC(=O)c2c(Br)cnn2C)c([N+](=O)[O-])c1,n,15.8µM,n,n
CC1(C)Cc2cccc(C(=O)Nc3ccc(F)cc3F)c2O1,n,20µM,n,n
Cc1oc2c(c1C(=O)NCc1cccnc1)C(=O)c1ccccc1C2=O,n,35.5µM,n,n
Clc1ccc(OCc2nc(-c3ccccn3)n[nH]2)cc1,n,u,u,u
Cc1ccc2c(c1)C(c1ccccc1)N(C(=O)c1ccc(S(=O)(=O)N3CCCC3)cc1)CC(=O)N2 (stereo not drawn),25.1µM,n,x,n
COc1ccc(-c2csc(C)n2)cc1Br,n,11.2µM,n,n
CCN(C(=O)CN1C(=O)COc2ccc(S(=O)(=O)N3CCOCC3)cc21)c1cccc(C)c1,n,n,x,n
COc1ccc(C(=O)c2oc3ccccc3c2NC(=O)c2nc(SC)ncc2Cl)cc1Cl,n,n,x,n
CCOC(=O)c1ccc(N=C2C(=S)N(c3ccc(C(=O)OCC)cc3)C(=N)N2/N=C/c2ccccc2)cc1,28µM,n,n,n
Cc1cccn2c(=O)cc(CSc3nnc(NC(=O)c4ccc(F)cc4)s3)nc12,n,n,x,n
N#C/C(=C\c1ccc(-c2cc(Cl)ccc2Cl)o1)C(=O)Nc1cccc2ncccc12,x,x,n,x
Fc1ccc(C(Nc2ccccn2)c2c[nH]c3ccccc23)cc1 (stereo not drawn),n,20µM,u,u
CCOC(=O)c1ccc(NC(=S)NC(=O)C2CCCC2)cc1,n,n,n,u
O=C(CCCc1cccs1)Nc1nccs1,n,n[9.22 µM],n,n
COc1ccc2sc(-c3ccccc3OC)c(C#CCCO)c2c1,n,20µM,n,n
O/N=C/Cc1[nH]c2ccccc2c1-c1ccccc1,n,15.8µM,n,n
SMILES,FUS yeast rescue,TDP-43 yeast inh,aSyn yeast inh,Abeta yeast res
Clc1cccc(CNC2CCC23CCCCC3)c1 (stereo not drawn),n,x,x,x
CCOC(=O)c1cnc2ccc(OCC)cc2c1N1CCN(c2ccccc2)CC1,u,17.8µM,n,n
COC(=O)C/C=C/[C@H](C)[C@@H](NC(=O)C(F)(F)F)c1ccccc1Br,n,x,x,x
Cc1cc(C)c(S(=O)(=O)N2CCN(C(=O)c3c(C)nn(-c4ccccc4)c3Cl)CC2)c(C)c1,x,n,n,n
C=CCc1cccc(CNc2ccc(Br)cc2)c1O,n,22.4µM,n,n
Cc1ccc(Nc2cc(C)nc(-c3ccccc3O)n2)cc1,n,u,n,n
COc1ccc(Cn2ccc3nc(C)c(C(=O)N4CCN(c5ccccc5OC)CC4)cc3c2=O)cc1,n,n,x,n
COc1cc2sc(-c3ccccc3OC)c(-c3ccc(O)cc3)c2cc1OC,n,15.8µM,n,n
CCCC1(C)C(C#N)C(=O)NC(=O)C1C#N (stereo not drawn),n,n,n,n
Cn1ccc(NC(=O)Nc2ccc(Cl)cc2Cl)n1,n,14µM,n,n
O=S(=O)(Nc1ccc(Br)cn1)c1ccc(Cl)s1,n,11.2µM,n,n
COc1cc(NC(=O)CSc2nc3nc(C)c(Cc4ccc(C)cc4)c(C)n3n2)cc(OC)c1,32µM,n,x,n
